High-throughput results as filed in PubChem.
Sampled rows, rich in hits. Any-hit rate of the full collection: about 2.7%.
IDH1 R132H inh – blocks human mutant IDH1 R132H enzyme; O75874; IDH1-R132H enzyme, NADPH consumption, diaphorase/resazurin fluorescence; Potency, µM (series often up to 76.6 µM), inactives show top-dose activity change, negative = inhibition, most hits filed as inhibitors; hit rate 0.093% among 390,000; note: % is set by controls: 0 for no effect and ±100 for the full control effect; nearly all actives have a fitted effect of over 65% in size
Target sequence (O75874 whole entry R132H, stated change not applied): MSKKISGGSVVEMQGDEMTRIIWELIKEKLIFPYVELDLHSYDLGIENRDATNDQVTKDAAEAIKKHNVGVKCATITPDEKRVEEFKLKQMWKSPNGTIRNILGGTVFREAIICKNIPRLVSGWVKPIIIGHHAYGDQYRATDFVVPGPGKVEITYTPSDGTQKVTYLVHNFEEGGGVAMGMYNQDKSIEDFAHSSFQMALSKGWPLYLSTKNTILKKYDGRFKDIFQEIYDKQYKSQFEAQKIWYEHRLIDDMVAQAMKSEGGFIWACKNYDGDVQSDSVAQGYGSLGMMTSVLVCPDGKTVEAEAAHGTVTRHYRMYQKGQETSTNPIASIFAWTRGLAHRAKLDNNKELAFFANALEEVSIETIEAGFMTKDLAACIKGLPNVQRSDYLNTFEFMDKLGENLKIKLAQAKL
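IDH1-R132H (0.5 ug/mL dispensed) in pH 7.5 Tris buffer was preincubated 30 min with compound, then given a substrate mix of 0.016 mM NADPH and 2 mM alpha-KG for 80 min at room temperature; remaining NADPH was read by diaphorase/resazurin fluorescence.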
GLP-1R agonist – agonists of human GLP-1 receptor | hit rate 0.007% among 380,000 | Potency, µM (titrated, usually from 45.6 µM), for inactives: at the top dose activation, most hits filed as activators | AID 624172 | HEK293 GLP-1R CRE-luciferase, luminescence, 4-6 h; cells express a hypersensitive GLP-1R form; note: % of control where 0% means no effect
rTrxR1 inhibitor – inhibitors of rat thioredoxin reductase 1. O89049. recombinant rTrxR1, NADPH fluorescence consumption, selenite substrate. Potency, µM (titrated, usually from 114 µM), without a hit: at the top dose activity change, negative = inhibition, actives largely listed as inhibitors. hit rate 1% among 390,000. AID 588453; note: % is set by controls: 0 for no effect and ±100 for the full control effect; nearly all actives have a fitted effect of over 65% in size
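Rat TrxR1 (90 nM in the dispensed reagent) was pre-reduced with 400 uM NADPH for 5 min at room temperature, then incubated with compound for 15 min. After 400 uM selenite was added, NADPH fluorescence (Ex 340/Em 450 nm) was followed for 8 min.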
GLP1R inv ag – GLP-1 receptor (human) inverse agonism | hit rate 1.6% among 410,000 | HEK293 GLP-1R CRE-luciferase, luminescence, 24 h; GLP-1R form is constitutively active | Potency, µM (doses to about 38.3 µM), for the others: at the top dose activity change, negative = inhibition, hits mostly inhibitors; note: % is set by controls: 0 for no effect and ±100 for the full control effect; nearly all actives have a fitted effect of over 55% in size
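Inverse agonists were sought by their lowering of basal cAMP reporter luciferase output in HEK293 cells stably carrying constitutively active human GLP-1R, after 24 h compound treatment.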
TrxR1 substrate – rat thioredoxin reductase 1 substrate activity; Potency, µM (highest dose often 114 µM), for the others: top-dose activity change, negative = substrate turnover; O89049; hit rate 0.01% among 390,000; purified TrxR1 substrate turnover, NADPH consumption readout; note: % is set by controls: 0 for no effect and ±100 for the full control effect; nearly all actives have a fitted effect of over 50% in size
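Rat TrxR1, dispensed at 90 nM, was prereduced with 400 uM NADPH (final) for 5 min at ~22 deg C, then incubated with compound 15 min before 400 uM selenite. A first-read NADPH fluorescence drop versus no-compound background flagged substrates.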
GLP1R cytotox – cytotoxicity counter-screen for GLP-1 receptor inverse agonists. HEK293 cAMP-luciferase reporter cells, luminescence, 24 h. Potency, µM (titrated, usually from 38.3 µM), for inactives: at the highest dose activity change, negative = inhibition, most hits filed as inhibitors. hit rate 0.13% among 410,000. AID 624418;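 note: loss of luciferase light is scored as toxicity; % is set by controls: 0 for no effect and ±100 for the full control effect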
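Here, cytotoxicity is scored as loss of luminescence. The MLSMR collection was tested on cells seeded in medium containing 10% Nu serum, with a 24 hr compound exposure preceded by 12 hours of culture.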
* hit, by the source's call; i = inactive; ? = inconclusive; . = not tested or not shown; [ ] = another dose, or the depositor's remark. Calls come from the whole dose curve; as a rule, active = well fitted curve in the direction sought with a large enough effect; inconclusive = small, poorly fitted or top-dose-only effect, or another doubt; inactive = no such curve, though single readings can be large; an effect the other way counts as inactive or inconclusive. Potency is the fitted concentration of half-maximal effect.

SMILES	IDH1 R132H inh	GLP-1R agonist	rTrxR1 inhibitor	GLP1R inv ag	TrxR1 substrate	GLP1R cytotox
O=C(N/N=C/c1ccco1)c1cccc(N2Cc3ccccc3C2)c1	-5%	0%	50µM*	-1%	3%	-19%
CCN1c2cc(C)ccc2-n2cccc2C12CCN(C(=O)Nc1cc(OC)c(OC)c(OC)c1)CC2	-4%	.	25%[57.1 µM]	11µM*	0%[57.1 µM]	-6%
CC(C)(C)NCC(O)CON=C1c2ccccc2-c2ccccc21 (stereo unspecified)	9%	2%	28%[57.1 µM]	4µM*	9%[57.1 µM]	?
CCOC(=O)c1c(CSC(=N)N)n(-c2ccc(C)cc2)c2cc(Br)c(OC(C)=O)cc12	?	0%	11%	?	2%	?
Cc1cc(Nc2cccc(Cl)c2)nc2ccc(NC(=O)c3ccc(F)cc3Cl)cc12	5%	-13%	6%	?	3%	-25%
Clc1cccc(CNc2cc(-c3ccccc3)nc3nncn23)c1	-2%	.	4%	?	-3%	-11%
CCCCc1nn2c(C)c(-c3ccc(OCC)cc3)nc2s1	16%	.	-2%	10µM*	-7%	-12%
CC(C)(C)OC(=O)N1CCN(c2nc(-c3cccs3)nc3ccccc23)CC1	.	.	-8%	.	-6%	.
Cc1cc(O)cc(O)c1-c1onc(C(F)(F)F)c1-c1cscn1	5%	-14%	-7%	7.9µM*	-11%	-20%
O=C1/C(=C/c2cccs2)N=C(c2cccs2)N1Nc1ccccc1	3%	5%	-25%	10µM*	-17%	-10%
COc1ccc(-c2nc3oc4cc(OC)ccc4c(=O)c3c(=O)n2Cc2ccco2)cc1	-2%	3%	?	7%	6%	-10%
Cc1ccc(-c2nc(NC(=O)CSc3nc(C)nc4sc5c(c34)CCCC5)ns2)cc1	1%	.	30%	13%	7%	1%
Cc1ccc(-n2ncc3c(NCC(C)C)ncnc32)c(C)c1	25%	.	2%[57.1 µM]	?	-1%[57.1 µM]	0%
O=C1CSC(=Nc2ccc(Cl)cc2)N1Cc1ccco1	0%	14%	?	8.9µM*	-9%	17%
O=C(CCN1CCN(c2ccccc2)CC1)c1ccc(Cl)cc1	2%	-3%	1.6µM*	-10%	-6%	6%
CC(C)CC1Nc2ncnc(N3CCCCC3)c2N(Cc2ccccc2)C1=O (stereo unspecified)	8%	0%	-6%	?	-8%	-28%
CC(Oc1ccccc1)C(=O)Nc1ccc(S(=O)(=O)N2CCN(C)CC2)cc1 (stereo unspecified)	7%	5%	28%	-12%	13%	13%
O=C(CNC(=O)c1ccccc1)OCC(=O)c1cccc2ccccc12	.	.	6%[0.0914 µM]	.	-1%	.
COc1cccc(C(=O)Nc2ccc(Cl)c(-c3nc4ccccc4[nH]3)c2)c1	.	.	19%	?	9%	?
C=C1[C@H](C)CN(S(=O)(=O)C(C)(C)C)[C@H]1CCO	-5%	8%	14%	1%	-1%	2%
Cc1ccc(Cn2nnnc2CN2CCC(c3nc4ccc(Cl)cc4[nH]3)CC2)cc1	-2%	-13%	-13%	11µM*	-16%	15%
CCN1C(=O)C(O)(CC(=O)/C=C/C=C/c2ccccc2)c2ccccc21 (stereo unspecified)	1%	-2%	?	-7%	-11%	?
COc1ccccc1NC(=O)c1sc2nc(-c3ccco3)ccc2c1N	2%	-3%	-7%[57.1 µM]	8%	11%[57.1 µM]	i
CCCCNC(=O)[C@@H]1CC=C[C@@H]2CCN(Cc3ccccc3)C(=O)[C@@H]21	.	.	17%	.	-2%	.
CC(C)OC(=O)CC(=O)c1sc2nc3c(cc2c1N)CN(C)CC3	7%	-3%	20µM*	-10%	-1%[57.1 µM]	-4%
SMILES	IDH1 R132H inh	GLP-1R agonist	rTrxR1 inhibitor	GLP1R inv ag	TrxR1 substrate	GLP1R cytotox
O=[N+]([O-])c1ccc(-c2cnc(SCc3ccccc3Cl)[nH]2)cc1	3%	-7%	-4%	10µM*	-8%	-7%
CC1COC(=O)C(NNc2ccc(Cl)c(Cl)c2)=N1 (stereo unspecified)	4%	-1%	16%	2.2µM*	-1%	?
CCCCn1nnnc1C(c1ccccc1)N1CCN(c2ccc(F)cc2)CC1 (stereo unspecified)	.	-2%	.	-25%	.	7%
COc1ccc(CC(=O)Nc2oc(-c3ccccc3)c(-c3ccccc3)c2C#N)cc1OC	7%	-1%	-1%	2.2µM*	4%	-13%
CC(C)Cc1nc(S(=O)(=O)c2ccc(Cl)cc2)c(N2CCOCC2)o1	2%	-8%	8.9µM*	-1%	2%	0%
COc1cc(CN2CCCC(C(=O)c3ccc4c5c(cccc35)CC4)C2)cc(OC)c1O (stereo unspecified)	12%	4%	-12%	11µM*	10%	-16%
NC(=O)c1cc2ccncc2c2ccccc12	-12%	-6%	2%[2.29 µM]	1µM*	10%[57.1 µM]	-14%
O=C(NCc1ccc(F)cc1)C1CCN(S(=O)(=O)c2ccc(Br)s2)CC1	-2%	6%	7%[57.1 µM]	10µM*	3%[57.1 µM]	-7%
Cc1cc(Br)ccc1OCCNCc1ccccc1	5%	40%	-7%[57.1 µM]	8.9µM*	-4%[57.1 µM]	3%
COc1cc(CNc2ccc(N3CCCC3)cc2)ccc1OCc1ccccc1F	19%	0%	10µM*	0%	-13%	-11%
N#C/C(=C\c1ccccc1)C(=O)Nc1sc2c(c1C(N)=O)CCC2	0%	.	9%	15%	4%	-4%
